# Results from PubChem BioAssay.
# Target: Fibroblast growth factor 2 (Homo sapiens) (UniProt P09038)
# Test: FGF2 binders on small-molecule microarrays, primary screen, biochemical, small-molecule microarray, 635/667 nm fluorescence (AID 1133)
# Details: small-molecule microarray binding, FGF2, fluorescence 635/667; higher = more signal
# Sequence of Fibroblast growth factor 2 (Homo sapiens) (P09038 whole entry, looked up): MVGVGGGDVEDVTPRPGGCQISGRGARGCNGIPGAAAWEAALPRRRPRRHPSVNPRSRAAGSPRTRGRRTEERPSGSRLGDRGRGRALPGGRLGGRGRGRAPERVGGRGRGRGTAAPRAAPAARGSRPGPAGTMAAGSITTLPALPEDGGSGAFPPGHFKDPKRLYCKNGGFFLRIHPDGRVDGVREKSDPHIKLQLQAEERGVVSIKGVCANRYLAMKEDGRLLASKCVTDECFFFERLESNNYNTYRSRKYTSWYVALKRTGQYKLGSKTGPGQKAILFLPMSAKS
row,Structure (SMILES),composite z-score
1,CON=C(C)CCN1CCCCc2nc(C)c(C)cc21,0.644
2,CCOC(=O)[C@H](Cc1ccccc1)NC(=O)CCC1CC(OC(=O)NCc2cccc3ccccc23)CC2(CCCC(COC(=O)NCC3CCCCC3)O2)O1 (stereo partly drawn),0.754
3,CO[C@H]1COC(=O)CCC[C@H](C)[C@@H](OC)COC(=O)CC=C[C@@H]1C,0.638
4,C[C@H]1C=CCC(=O)OC[C@H](C)C(=O)N2CCC[C@H]2C(=O)OC1,2.01
5,CC(=O)OC[C@H]1O[C@H](CCON=C(C)C)C=C[C@@H]1OC(C)=O,0.247
6,CC(C)[C@@H](OCc1ccccc1)[C@H](C)C=NO[C@@H](C)c1cn([C@H](CO)Cc2ccccc2)nn1,0.346
7,O=C1C2=CC[C@H]3C(=O)N(C4CCCCC4)C(=O)[C@H]3[C@H]2[C@H](O)[C@@H]2O[C@H]12,-0.682
8,CC(C)(C)N1C(=O)[C@H]2[C@H]3[C@H](O)[C@H](O)CC(=NNC(=O)OCc4ccccc4)[C@H]3CC[C@H]2C1=O,0.491
9,CC(C)(C)N1C(=O)[C@H]2[C@H]3[C@H](O)[C@H](O)CC(=NNC(=O)OCc4ccccc4)[C@@H]3CC[C@H]2C1=O,0.704
10,O=C1C2=CC[C@H]3C(=O)N(C[C@@H]4CCCO4)C(=O)[C@H]3[C@H]2[C@H](O)[C@@H]2O[C@H]12,0.0043
11,CO[C@@H]1C=CCC(=O)N[C@@H](C)C(=O)OC[C@@H](NS(=O)(=O)c2ccc(C)cc2)[C@H](C)C=CCC(=O)OC[C@H]1C,0.638
12,C[C@@H]1CC[C@@H](C(=O)O)N[C@H]1c1cccc(N2CCOCC2)c1,0.652
13,CO[C@@H]1COC(=O)[C@@H]2CCCN2C(=O)[C@@H](C)COC(=O)CCC[C@H]1C,0.264
14,O=C1[C@H]2[C@H]3[C@H](O)[C@H](O)CC(=NOC[C@@H](O)COCc4ccco4)[C@@H]3CC[C@H]2C(=O)N1C1CCCCC1,1.37
15,CC(CCC(=O)OC[C@H]1O[C@H](C#Cc2ccccc2)C=C[C@@H]1Oc1ccc(C)cc1)=NO[C@H](C)c1cn([C@@H]2COC[C@H]2O)nn1,0.162
16,C[C@H]1CC[C@H]2C(=O)N[C@H](Cc3ccccc3)C(=O)N2[C@@H]1c1ccccc1,0.831
17,CC(=O)OC[C@H]1O[C@H](CC=NO[C@H](C)c2cn([C@@H]3COC[C@H]3O)nn2)C=C[C@@H]1OC(C)=O,0.396

row,Structure (SMILES),composite z-score
1,O=C1CCCC=C1C(O)COCc1ccccc1 (stereo not drawn),0.236
2,COc1ccc(COC(=O)NN=C2C[C@@H](O)[C@@H](O)[C@@H]3[C@@H]4C(=O)N(C5CCCCC5)C(=O)[C@@H]4CC[C@@H]23)cc1,-0.373
3,COC(=O)CC=C[C@@H](C)[C@@H](C=NOC[C@@H](O)COCc1ccco1)OC,0.509
4,O=C1[C@H]2[C@H]3[C@H](O)[C@H](O)CC(=NO[C@@H]4O[C@H](CO)[C@@H](O)[C@H](O)[C@H]4O)[C@@H]3CC[C@H]2C(=O)N1C[C@@H]1CCCO1,0.4
5,O=C1[C@H]2[C@H]3[C@H](O)[C@H](O)CC(=NOC[C@@H](O)COCc4ccco4)[C@@H]3CC[C@H]2C(=O)N1Cc1ccccc1,0.962
6,CCOC(=O)[C@H](Cc1ccccc1)NC(=O)CCC1CC(OC(=O)NCCc2ccc(F)cc2)CC2(CCCC(COC(=O)NCc3cccc(C(F)(F)F)c3)O2)O1 (stereo partly drawn),0.696
7,O=C1C=C[C@@H](O)[C@@H]2[C@@H]3C(=O)N(C4CCCCC4)C(=O)[C@@H]3CC[C@@H]12,0.826
8,CCN1C(=O)[C@H]2[C@@H]3C(=CC[C@H]2C1=O)C(=O)[C@H]1O[C@H]1[C@H]3O,1.42
9,CCOC(=O)[C@H](Cc1ccccc1)NC(=O)CCC1CC(OC(=O)NCc2ccc3c(c2)OCO3)CC2(CCCC(COC(=O)NCCOc3ccccc3)O2)O1 (stereo partly drawn),0.776
10,CCN1C(=O)[C@H]2[C@H]3[C@H](O)[C@H](O)CC(=NO[C@H](C)c4cn([C@H](CO)Cc5ccccc5)nn4)[C@@H]3CC[C@H]2C1=O,0.474
11,COC(OC)[C@@H](C)[C@H](OC)[C@@H](C)[C@H](OC)c1ccccc1,0.142
12,CO[C@@H]1COC(=O)[C@H](CCSC)NC(=O)CC=C[C@@H](C)COC(=O)[C@@H]2CCCN2C(=O)CC=C[C@H]1C,0.889
13,CC(C)=NO[C@H](C)c1cn([C@@H]2COC[C@H]2O)nn1,0.594
14,CC(C)=NOC(C)CN1CCCc2nc(C)c(C)cc21 (stereo not drawn),0.753
15,CC#CCOCCC=C1c2ccccc2[C@@H](OC)[C@@H]1C,0.412
16,O=C1[C@H]2[C@H]3[C@H](O)[C@H](O)CC(=NO[C@@H]4O[C@H](CO)[C@@H](O)[C@H](O)[C@H]4O)[C@H]3CC[C@H]2C(=O)N1C[C@@H]1CCCO1,0.182
